Compounds without any hit were thinned out: in the full panel of roughly 83,000, 20% have a hit.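 Negative percent growth values reflect cell death: -40 means 40% of the cells present at the start died, and -100 means all died.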 Unmarked numbers belong to inactive results. The source made the active and inactive calls. The calls were made as follows: active = growth percent below 10; inactive = the rest.
Tests used:
Experiment in all cases: NCI-60 one-dose screen, 48 h (100 = growth as untreated, 0 = no growth, -100 = all killed)
Conditions in all cases: 10 µM unless noted
DU-145 prostate = system: DU-145 prostate
K-562 leukemia = system: K-562 leukemia
MALME-3M melanoma = system: MALME-3M melanoma
MDA-MB-231 breast = system: MDA-MB-231 breast
RXF 393 renal = system: RXF 393 renal
SF-268 CNS = system: SF-268 CNS
SF-295 CNS = system: SF-295 CNS
SF-539 CNS = system: SF-539 CNS
UACC-257 melanoma = system: UACC-257 melanoma
M14 melanoma = system: M14 melanoma
HCT-15 colon = system: HCT-15 colon
HT29 colon = system: HT29 colon
SNB-75 CNS = system: SNB-75 CNS
SNB-19 CNS = system: SNB-19 CNS
U251 CNS = system: U251 CNS
PC-3 prostate = system: PC-3 prostate
SK-MEL-5 melanoma = system: SK-MEL-5 melanoma
UACC-62 melanoma = system: UACC-62 melanoma
LOX IMVI melanoma = system: LOX IMVI melanoma
SK-MEL-28 melanoma = system: SK-MEL-28 melanoma

C#CCOc1cc(/C=N/Nc2nc(-c3ccc(OC)cc3)cs2)ccc1O
growth (DU-145 prostate): 95.7%
growth (K-562 leukemia): 59.1%
growth (MALME-3M melanoma): 86.1%
growth (MDA-MB-231 breast): 96.5%
growth (RXF 393 renal): 107%
growth (SF-268 CNS): 94.3%
growth (SF-295 CNS): 84.1%
growth (SF-539 CNS): 93%
growth (UACC-257 melanoma): 93.2%
growth (M14 melanoma): 94.2%
growth (HCT-15 colon): 83.1%
growth (HT29 colon): 92.6%
growth (SNB-75 CNS): 95.5%
growth (SNB-19 CNS): 91.9%
growth (U251 CNS): 83.8%
growth (PC-3 prostate): 82.2%
growth (SK-MEL-5 melanoma): 63.7%
growth (UACC-62 melanoma): 70.8%
growth (LOX IMVI melanoma): 90.9%
growth (SK-MEL-28 melanoma): 97.8%

O=C(O)COc1ccc(F)cc1
growth (DU-145 prostate): 109%
growth (K-562 leukemia): 97.1%
growth (MALME-3M melanoma): 107%
growth (MDA-MB-231 breast): 100%
growth (RXF 393 renal): 107%
growth (SF-268 CNS): 93.6%
growth (SF-295 CNS): 102%
growth (SF-539 CNS): 96.9%
growth (UACC-257 melanoma): 102%
growth (M14 melanoma): 109%
growth (HCT-15 colon): 104%
growth (HT29 colon): 93.8%
growth (SNB-75 CNS): 99.8%
growth (SNB-19 CNS): 99.8%
growth (U251 CNS): 102%
growth (PC-3 prostate): 96.2%
growth (SK-MEL-5 melanoma): 102%
growth (UACC-62 melanoma): 102%
growth (LOX IMVI melanoma): 99%
growth (SK-MEL-28 melanoma): 116%

N#CC1=C(N)Oc2c(ccc3cccnc23)C1c1ccccc1 (stereo not given)
growth (DU-145 prostate): 17.6%
growth (K-562 leukemia): 17.2%
growth (MALME-3M melanoma): 47.9%
growth (MDA-MB-231 breast): 48.6%
growth (RXF 393 renal): 4.49% (active)
growth (SF-268 CNS): 45.2%
growth (SF-295 CNS): 18.1%
growth (SF-539 CNS): -39.6% (active)
growth (UACC-257 melanoma): 74.4%
growth (M14 melanoma): 20%
growth (HCT-15 colon): 28%
growth (HT29 colon): 12.6%
growth (SNB-75 CNS): -6.14% (active)
growth (SNB-19 CNS): 52.7%
growth (U251 CNS): 23.1%
growth (PC-3 prostate): 22.8%
growth (SK-MEL-5 melanoma): 6.58% (active)
growth (UACC-62 melanoma): 47.2%
growth (LOX IMVI melanoma): 33.7%
growth (SK-MEL-28 melanoma): 49.4%

O=C(Nc1cccc(Cl)c1)Oc1c(Cl)c(Cl)c(Cl)c(Cl)c1Cl
growth (DU-145 prostate): 95.6%
growth (K-562 leukemia): 98.6%
growth (MALME-3M melanoma): 101%
growth (MDA-MB-231 breast): 94.3%
growth (RXF 393 renal): 117%
growth (SF-268 CNS): 95.9%
growth (SF-295 CNS): 90%
growth (SF-539 CNS): 95.3%
growth (UACC-257 melanoma): 110%
growth (M14 melanoma): 97.3%
growth (HCT-15 colon): 100%
growth (HT29 colon): 96.3%
growth (SNB-75 CNS): 76.2%
growth (SNB-19 CNS): 99.1%
growth (U251 CNS): 102%
growth (PC-3 prostate): 86.9%
growth (SK-MEL-5 melanoma): 90.6%
growth (UACC-62 melanoma): 90%
growth (LOX IMVI melanoma): 95.9%
growth (SK-MEL-28 melanoma): 109%

COc1cccc(C2C3=C(COC3=O)N(CCO)c3cc4c(cc32)OCCO4)c1 (stereo not given)
growth (DU-145 prostate): -38.9% (active)
growth (K-562 leukemia): 6.5% (active)
growth (MALME-3M melanoma): 69.6%
growth (MDA-MB-231 breast): 8.33% (active)
growth (RXF 393 renal): 11.2%
growth (SF-268 CNS): 23.8%
growth (SF-295 CNS): -5.81% (active)
growth (SF-539 CNS): -23.1% (active)
growth (UACC-257 melanoma): 53.6%
growth (M14 melanoma): -11.7% (active)
growth (HCT-15 colon): 2.89% (active)
growth (HT29 colon): -30.7% (active)
growth (SNB-75 CNS): -14.1% (active)
growth (SNB-19 CNS): 9.81% (active)
growth (U251 CNS): 2.46% (active)
growth (PC-3 prostate): 20.3%
growth (SK-MEL-5 melanoma): -12.1% (active)
growth (UACC-62 melanoma): 24.8%
growth (LOX IMVI melanoma): 22.1%
growth (SK-MEL-28 melanoma): 38.7%

CCOC(=O)c1c(C)n2c(=O)cc(C)c3c(OC(C)=O)c(OC(C)=O)cc1c32
growth (DU-145 prostate): 67.3%
growth (K-562 leukemia): 22.3%
growth (MALME-3M melanoma): 75%
growth (MDA-MB-231 breast): 86.7%
growth (RXF 393 renal): 73.8%
growth (SF-268 CNS): 49.6%
growth (SF-295 CNS): 94.8%
growth (SF-539 CNS): 72.1%
growth (UACC-257 melanoma): 108%
growth (M14 melanoma): 83.2%
growth (HCT-15 colon): 41.2%
growth (HT29 colon): 102%
growth (SNB-75 CNS): 74.1%
growth (SNB-19 CNS): 72%
growth (U251 CNS): 50.9%
growth (PC-3 prostate): 59.2%
growth (SK-MEL-5 melanoma): 50.3%
growth (UACC-62 melanoma): 76.2%
growth (LOX IMVI melanoma): 42.4%
growth (SK-MEL-28 melanoma): 64.7%

CCOC(=O)CSc1nc2sc3c(c2c(=O)n1-c1ccccc1)CCCCC3
growth (DU-145 prostate): 108%
growth (K-562 leukemia): 98.4%
growth (MALME-3M melanoma): 109%
growth (MDA-MB-231 breast): 105%
growth (RXF 393 renal): 119%
growth (SF-268 CNS): 104%
growth (SF-295 CNS): 96.3%
growth (SF-539 CNS): 101%
growth (UACC-257 melanoma): 96.8%
growth (M14 melanoma): 108%
growth (HCT-15 colon): 104%
growth (HT29 colon): 102%
growth (SNB-75 CNS): 112%
growth (SNB-19 CNS): 89.2%
growth (U251 CNS): 93.4%
growth (PC-3 prostate): 109%
growth (SK-MEL-5 melanoma): 97.6%
growth (UACC-62 melanoma): 99.5%
growth (LOX IMVI melanoma): 101%
growth (SK-MEL-28 melanoma): 112%
